Values joined by “and” are separate entries in the source; they are usually repeats but may differ in a detail not shown here. Identical values can stand only once. This is part of a sample that, as a whole, favours compounds with a hit. Of some 79,000 tested, about 15% had one in any assay. Unmarked numbers belong to inactive results. Active and inactive are the calls of the source. No stated cut-off is given here; in the data, active means growth inhibition above about 70%; inactive means the rest.
Legend:
[1] = NCI Yeast Anticancer Drug Screen. Data for the rad50 strain (AID 155);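 further: 0% = growth of vehicle-only cultures of the same strain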; details: S. cerevisiae rad50 strain growth inhibition, active compounds read high
Procedure, shortened: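 Inhibition values express reduced yeast growth in compound-treated cultures relative to vehicle-treated controls.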

[2] = NCI Yeast Anticancer Drug Screen. Data for the sgs1 mgt1 strain (AID 161);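 further: 0% = growth of cultures given vehicle only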; details: S. cerevisiae sgs1 mgt1 strain, active compounds read high
Procedure, shortened: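 This yeast growth screen uses a strain with defined DNA-repair lesions; compound-treated growth is compared with vehicle-treated growth.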

[3] = NCI Yeast Anticancer Drug Screen. Data for the cln2 rad14 strain (AID 165);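 further: 0% = growth equal to vehicle treated cultures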; details: S. cerevisiae cln2 rad14 strain, active compounds read high
Procedure, shortened: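 Readout is yeast growth inhibition versus vehicle-treated controls, using a strain with cln2 and rad14 alterations exposed to compound.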

[4] = NCI Yeast Anticancer Drug Screen. Data for the bub3 strain (AID 167); details: S. cerevisiae bub3 mutant strain, active compounds read high
Procedure, shortened: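 Steps: expose the mutant yeast strain to compound; grow alongside vehicle-treated cultures; measure growth; express inhibition against the vehicle cultures.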

[5] = NCI Yeast Anticancer Drug Screen. Data for the mlh1 rad18 strain (AID 175); details: S. cerevisiae mlh1 rad18 strain growth inhibition, active compounds read high
Procedure, shortened: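 Genetically defined yeast (DNA repair-deficient) exposed to compounds; growth inhibition determined relative to vehicle.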

[6] = NCI Yeast Anticancer Drug Screen. Data for the mec2-1 strain (AID 157); details: S. cerevisiae mec2-1 strain, active compounds read high
Procedure, shortened: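 Mutant yeast (mec2-1) grown with compound; growth inhibition relative to vehicle control reported.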

[7] = at 5.0 µM (retest, dose inferred, filed as 0.5)
[8] = at 50.0 µM (retest, dose inferred, filed as 5.0)

Compound	growth inhibition [1, 7]	growth inhibition [1, 8]	growth inhibition ([1]; at 50.0 µM)	growth inhibition [2, 7]	growth inhibition [2, 8]	growth inhibition ([2]; at 50.0 µM)	growth inhibition [3, 7]	growth inhibition [3, 8]	growth inhibition ([3]; at 50.0 µM)	growth inhibition [4, 7]	growth inhibition [4, 8]	growth inhibition ([4]; at 50.0 µM)	growth inhibition [5, 7]	growth inhibition [5, 8]	growth inhibition ([5]; at 50.0 µM)	growth inhibition [6, 7]	growth inhibition [6, 8]	growth inhibition ([6]; at 50.0 µM)
O=C(CN1CCCCC1)c1ccc(/C=C/c2ccc(Cl)cc2)cc1	7%	98% (active)	98.6% (active)	12%	98% (active)	97.1% (active)	-20%	75% (active)	97.5% (active)	-13%	99% (active)	96.8% (active)	21%	99% (active)	98.1% (active)	–	–	–
CN(C)c1nc(N(C)C)nc([N+](C)(C)C)n1	1%	-1%	98.5% (active)	-1%	-4%	99.1% (active)	-3%	-1%	96.5% (active)	0%	-5%	98% (active)	-5%	-7%	98.7% (active)	–	–	–
O=C(Cc1nc2ccccc2s1)Nc1cccc(C(F)(F)F)c1	–	–	–	54%	99% (active)	94.7% (active)	32%	98% (active)	92.6% (active)	35%	99% (active)	92.4% (active)	64%	99% (active)	93% (active)	39%	100% (active)	93.7% (active)
O=C(O)Cc1cccc2cc3c(ccc4ccccc43)cc12	15%	34%	47.7%	11%	47%	10.1%	-2%	44%	96.6% (active)	2%	42%	93.3% (active)	8%	44%	96.7% (active)	–	–	–
Cc1cc(C(=O)O)c(C)c2c1sc1ccccc12	–	–	–	12%	82% (active)	62.8%	–	–	–	-11%	-14%	51.1%	0%	81% (active)	81.2% (active)	3%	79% (active)	27.2%
CCCCC(=S)N1CCN(c2ccccc2)CC1	-3%	-8%	90.3% (active)	5%	9%	92.1% (active)	-1%	-14%	14.9%	2%	20%	81.7% (active)	-2%	-9%	87.8% (active)	–	–	–
Cc1cccc2c1C1c3c(C)cccc3C(O)CC1CC2O (stereo not given)	15%	3%	36.5%	-2%	45%	42.4%	-18%	-1%	30.1%	-10%	4%	33.5%	1%	28%	39.8%	–	–	–
CCSC(=O)/C=C1\CN(C(=O)OC(C)(C)C)C1C(=O)OC(C)(C)C (stereo not given)	-23%	-7%	30.1%	-44%	-2%	56%	-35%	14%	72.9% (active)	-57%	10%	58.5%	-15%	12%	70% (active)	–	–	–
Clc1nc(Cl)c(Cc2ccccc2)c(Cl)n1	–	–	–	38%	100% (active)	90.7% (active)	34%	94% (active)	89.2% (active)	49%	99% (active)	87.2% (active)	78% (active)	97% (active)	88.5% (active)	50%	99% (active)	93.4% (active)
O=C(CC(C(=O)O)C(c1ccccc1)[N+](=O)[O-])c1ccccc1 (stereo not given)	–	–	-4.1% and 6.9% and 6.55%	–	–	4.4% and 6.3% and -17.4%	–	–	-67.8% and 15.6% and -18.9%	–	–	-9.65% and 9.1% and 5.6%	–	–	-2.55% and 22.1% and 32.6%	–	–	-5.4% and -10.8% and 16.7%
Cc1c2cnccc2c(C)c2c1c1ccccc1n2CCOC(=O)c1ccccc1	–	–	–	1%	81% (active)	89.7% (active)	39%	82% (active)	75.2% (active)	8%	87% (active)	90.3% (active)	10%	87% (active)	91.5% (active)	-4%	78% (active)	87.8% (active)
CCCC1=C(c2ccccc2)C(O)(c2ccccc2)C(CCC)C1=O (stereo not given)	–	–	–	0%	37%	96.2% (active)	-9%	19%	95.3% (active)	-3%	69%	93.3% (active)	–	–	–	4%	47%	96.4% (active)

From PubChem BioAssay (NCI)
